Experimental data reported in PubChem BioAssay AID1159580 (chemical genetic matrix, 2015).
“And” between values parts separate entries of the source, which are not always exact repeats. Equal entries are not always repeated. In all, about 5,500 compounds went through this assay and about 2,000 (36%) were called active. Inconclusive results (about 18%) are left out. The list shows a part of the results. Values without a mark were called inactive. No stated cut-off is given here; in the data, active means normalized growth mostly below about 0.91 (no sharp cut-off); inconclusive means no clear call, values can overlap the other calls; inactive means mostly above about 0.92.

Experiment: chemical genetic growth profiling, strain panel (AID 1159580);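 further: tested at 20 µM; growth read once vehicle control cultures reached saturation at 30 °C; 1 = growth at the plate median or of vehicle wells; lower values mean less growth of the strain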
Conditions: growth OD

## O=c1c(O)c(-c2ccc(O)c(O)c2)oc2cc(O)cc(O)c12
S. cerevisiae deletion strains, locus YKL009W, strain mrt4, active compounds read low
  normalized growth: 1.01
S. cerevisiae deletion strains, locus YKL068W, active compounds read low
  normalized growth: 1.03
S. cerevisiae deletion strains, locus YKL085W, strain MDH1 (second series), active compounds read low
  normalized growth: 1.06
S. cerevisiae deletion strains, locus YKL085W, strain MDH1, active compounds read low
  normalized growth: 1.06
S. cerevisiae deletion strains, locus YKL160W, strain elf1, active compounds read low
  normalized growth: 0.87 (active)
S. cerevisiae deletion strains, locus YKL190W, strain CNB1, active compounds read low
  normalized growth: 0.97
S. cerevisiae deletion strains, locus YKR001C, strain vps1, active compounds read low
  normalized growth: 0.94
S. cerevisiae deletion strains, locus YKR026C, strain gcn3, active compounds read low
  normalized growth: 1
S. cerevisiae deletion strains, locus YKR091W, strain srl3, active compounds read low
  normalized growth: 0.979
S. cerevisiae deletion strains, locus YLL001W, strain dnm1, active compounds read low
  normalized growth: 0.941
S. cerevisiae deletion strains, locus YLL026W, active compounds read low
  normalized growth: 0.982
S. cerevisiae deletion strains, locus YLL041C, strain sdh2, active compounds read low
  normalized growth: 0.979
S. cerevisiae deletion strains, locus YLR027C, strain aat2, active compounds read low
  normalized growth: 0.893 (active)
S. cerevisiae deletion strains, locus YLR039C, strain RIC1, active compounds read low
  normalized growth: 0.872
S. cerevisiae deletion strains, locus YLR058C, strain SHM2, active compounds read low
  normalized growth: 0.937
S. cerevisiae deletion strains, locus YLR102C, strain apc9, active compounds read low
  normalized growth: 1.04
S. cerevisiae deletion strains, locus YLR113W, strain HOG1, active compounds read low
  normalized growth: 0.98
S. cerevisiae deletion strains, locus YLR221C, strain rsa3, active compounds read low
  normalized growth: 0.906 (active)
S. cerevisiae deletion strains, locus YLR258W, strain gsy2, active compounds read low
  normalized growth: 0.878 (active)
S. cerevisiae deletion strains, locus YLR262C, strain YPT6 (second series), active compounds read low
  normalized growth: 0.779 (active)
S. cerevisiae deletion strains, locus YLR262C, strain YPT6, active compounds read low
  normalized growth: 0.982
S. cerevisiae deletion strains, locus YLR268W, strain sec22, active compounds read low
  normalized growth: 0.924
S. cerevisiae deletion strains, locus YLR320W, strain mms22, active compounds read low
  normalized growth: 0.869 (active)
S. cerevisiae deletion strains, locus YLR330W, strain CHS5, active compounds read low
  normalized growth: 0.991
S. cerevisiae deletion strains, locus YLR342W, strain FKS1 (second series), active compounds read low
  normalized growth: 0.719 (active)
S. cerevisiae deletion strains, locus YLR342W, strain FKS1, active compounds read low
  normalized growth: 0.8 (active)
S. cerevisiae deletion strains, locus YLR357W, strain rsc2, active compounds read low
  normalized growth: 0.713 (active)
S. cerevisiae deletion strains, locus YLR370C, strain arc18, active compounds read low
  normalized growth: 0.859 (active)
S. cerevisiae deletion strains, locus YLR371W, strain rom2, active compounds read low
  normalized growth: 0.969
S. cerevisiae deletion strains, locus YLR384C, strain iki3, active compounds read low
  normalized growth: 0.951
S. cerevisiae deletion strains, locus YLR418C, strain cdc73, active compounds read low
  normalized growth: 0.775 (active)
S. cerevisiae deletion strains, locus YML016C, strain PPZ1, active compounds read low
  normalized growth: 0.961
S. cerevisiae deletion strains, locus YML032C, strain rad52, active compounds read low
  normalized growth: 1.04
S. cerevisiae deletion strains, locus YML120C, strain ndi1, active compounds read low
  normalized growth: 0.98
S. cerevisiae deletion strains, locus YML124C, strain tub3, active compounds read low
  normalized growth: 1.03
S. cerevisiae deletion strains, locus YMR058W, strain fet3, active compounds read low
  normalized growth: 0.882 (active)
S. cerevisiae deletion strains, locus YMR078C, strain ctf18, active compounds read low
  normalized growth: 1.03
S. cerevisiae deletion strains, locus YMR125W, strain sto1, active compounds read low
  normalized growth: 1.02
S. cerevisiae deletion strains, locus YMR129W, active compounds read low
  normalized growth: 0.955
S. cerevisiae deletion strains, locus YMR205C, strain PFK2, active compounds read low
  normalized growth: 0.929
S. cerevisiae deletion strains, locus YMR223W, strain ubp8, active compounds read low
  normalized growth: 0.928
S. cerevisiae deletion strains, locus YMR231W, strain pep5, active compounds read low
  normalized growth: 0.953
S. cerevisiae deletion strains, locus YMR263W, strain SAP30, active compounds read low
  normalized growth: 0.906
S. cerevisiae deletion strains, locus YMR307W, strain GAS1, active compounds read low
  normalized growth: 0.683 and 1
S. cerevisiae deletion strains, locus YNL067W, strain RPL9B, active compounds read low
  normalized growth: 0.913
S. cerevisiae deletion strains, locus YNL071W, strain lat1, active compounds read low
  normalized growth: 0.848 (active)
S. cerevisiae deletion strains, locus YNL128W, strain TEP1, active compounds read low
  normalized growth: 0.964 and 0.995
S. cerevisiae deletion strains, locus YNL153C, strain GIM3, active compounds read low
  normalized growth: 0.875 and 0.922
S. cerevisiae deletion strains, locus YNL175C, strain NOP13, active compounds read low
  normalized growth: 1.01
S. cerevisiae deletion strains, locus YNL183C, strain NPR1, active compounds read low
  normalized growth: 0.928
S. cerevisiae deletion strains, locus YNL197C, strain WHI3, active compounds read low
  normalized growth: 1.01
S. cerevisiae deletion strains, locus YNL209W, strain ssb2, active compounds read low
  normalized growth: 0.636 (active)
S. cerevisiae deletion strains, locus YNL224C, strain SQS1, active compounds read low
  normalized growth: 1.02
S. cerevisiae deletion strains, locus YNL233W, strain BNI4, active compounds read low
  normalized growth: 0.859 (active)
S. cerevisiae deletion strains, locus YNL248C, strain rpa49, active compounds read low
  normalized growth: 0.948
S. cerevisiae deletion strains, locus YNL250W, strain rad50, active compounds read low
  normalized growth: 1.02
S. cerevisiae deletion strains, locus YNL271C, strain bni1, active compounds read low
  normalized growth: 1.02
S. cerevisiae deletion strains, locus YNL298W, strain CLA4, active compounds read low
  normalized growth: 1.01
S. cerevisiae deletion strains, locus YNL307C, strain MCK1, active compounds read low
  normalized growth: 0.948
S. cerevisiae deletion strains, locus YNL322C, strain KRE1 (second series), active compounds read low
  normalized growth: 0.941
S. cerevisiae deletion strains, locus YNL322C, strain KRE1, active compounds read low
  normalized growth: 0.929
S. cerevisiae deletion strains, locus YNR049C, strain mso1, active compounds read low
  normalized growth: 0.967
S. cerevisiae deletion strains, locus YNR052C, strain pop2, active compounds read low
  normalized growth: 1
S. cerevisiae deletion strains, locus YOL006C, strain TOP1, active compounds read low
  normalized growth: 0.616
S. cerevisiae deletion strains, locus YOL012C, strain htz1
  normalized growth: 0.39
S. cerevisiae deletion strains, locus YOL147C, strain pex11, active compounds read low
  normalized growth: 1.03
S. cerevisiae deletion strains, locus YOR001W, strain rrp6, active compounds read low
  normalized growth: 0.925
S. cerevisiae deletion strains, locus YOR061W, strain CKA2, active compounds read low
  normalized growth: 0.939
S. cerevisiae deletion strains, locus YOR069W, strain VPS5, active compounds read low
  normalized growth: 0.974
S. cerevisiae deletion strains, locus YOR070C, strain gyp1, active compounds read low
  normalized growth: 0.885 (active)
S. cerevisiae deletion strains, locus YOR080W, strain dia2, active compounds read low
  normalized growth: 0.925
S. cerevisiae deletion strains, locus YOR083W, strain WHI5 (second series), active compounds read low
  normalized growth: 0.994
S. cerevisiae deletion strains, locus YOR083W, strain WHI5, active compounds read low
  normalized growth: 0.808 (active)
S. cerevisiae deletion strains, locus YOR106W, strain vam3, active compounds read low
  normalized growth: 0.653 (active)
S. cerevisiae deletion strains, locus YOR136W, strain idh2, active compounds read low
  normalized growth: 1.01
S. cerevisiae deletion strains, locus YOR144C, strain elg1, active compounds read low
  normalized growth: 1.03
S. cerevisiae deletion strains, locus YOR184W, strain ser1, active compounds read low
  normalized growth: 0.92
S. cerevisiae deletion strains, locus YOR231W, strain MKK1, active compounds read low
  normalized growth: 0.991
S. cerevisiae deletion strains, locus YOR265W, strain rbl2, active compounds read low
  normalized growth: 0.963
S. cerevisiae deletion strains, locus YOR270C, strain vph1, active compounds read low
  normalized growth: 0.749 (active)
S. cerevisiae deletion strains, locus YOR290C, strain snf2, active compounds read low
  normalized growth: 0.888
S. cerevisiae deletion strains, locus YOR316C, strain cot1, active compounds read low
  normalized growth: 1.04
S. cerevisiae deletion strains, locus YPL051W, strain arl3, active compounds read low
  normalized growth: 0.814 (active)
S. cerevisiae deletion strains, locus YPL055C, strain LGE1, active compounds read low
  normalized growth: 0.86 and 1
S. cerevisiae deletion strains, locus YPL078C, strain atp4, active compounds read low
  normalized growth: 0.927
S. cerevisiae deletion strains, locus YPL106C, strain sse1, active compounds read low
  normalized growth: 0.783 (active)
S. cerevisiae deletion strains, locus YPL240C, strain hsp82, active compounds read low
  normalized growth: 0.936
S. cerevisiae deletion strains, locus YPL241C, strain CIN2, active compounds read low
  normalized growth: 0.987
S. cerevisiae deletion strains, locus YPL256C, strain CLN2, active compounds read low
  normalized growth: 0.982
S. cerevisiae deletion strains, locus YPR119W, strain clb2, active compounds read low
  normalized growth: 1.05
S. cerevisiae deletion strains, locus YPR141C, strain kar3, active compounds read low
  normalized growth: 1.01
S. cerevisiae deletion strains, locus YPR163C, strain tif3, active compounds read low
  normalized growth: 1.03
S. cerevisiae deletion strains, locus YPR167C, strain met16, active compounds read low
  normalized growth: 1.02
S. cerevisiae deletion strains, strain wtn01, active compounds read low
  normalized growth: 0.931
S. cerevisiae strains, strain wild type, active compounds read low
  normalized growth: 0.912
